Measured values from PubChem BioAssay AID504401 (The Scripps Research Institute Molecular Screening Center, 2011).
A number with no mark means an inactive call. How the calls were made is not given here.

Tested on: Potassium Channel KATP
Experiment: CYP450 and receptor off-target profile – biochemical, Ricerca HitProfilingScreen, selectivity assay for GPR7 antagonist project, late-stage follow-up (AID 504401)
Settings: Ricerca radioligand binding and CYP450 panel, at 10 µM, active compounds read high

COc1ccc(Oc2c(Cl)cnn(-c3cc(C)cc(C)c3)c2=O)cc1
inhibition: 11%
